The values that follow come from PubChem BioAssay (NCATS).

Structures are written as SMILES. “And” between values parts separate entries of the source, which are not always exact repeats. Equal entries are not always repeated. Records with an inconclusive call do not appear. The source made the active and inactive calls. Unless noted, calls follow the shape of the dose curve; as a rule, active = well fitted curve in the direction sought with a large enough effect; inconclusive = small, poorly fitted or top-dose-only effect, or another doubt; inactive = no such curve, though single readings can be large; an effect the other way counts as inactive or inconclusive.

The target of experiment [1] is Cytochrome P450 2C9 (Homo sapiens) (UniProt P11712). The experiment can be described thus: Cytochrome P450 family 2 subfamily C member 9 (CYP2C9) small molecule antagonists: luciferase biochemical (cell-free) qHTS assay (AID 1645842; active = well fitted curve in the direction sought with a large enough effect in the repeat runs; an effect the other way counts as inactive or inconclusive; also: nearly all actives have a fitted effect of over 55% in size; also: potency is read from the fitted curve at half-maximal effect). The essentials: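 P450-Glo CYP2C9 system: proluciferin substrate with enzyme in mix containing 0.4% BSA, 10 min at room temperature, then NADPH regeneration solution added and incubated 1 h at 37C. Detection reagent stopped reaction; luminescence read after 20 min as RLU.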
Chain of Cytochrome P450 2C9 (Homo sapiens) (P11712 whole entry, looked up): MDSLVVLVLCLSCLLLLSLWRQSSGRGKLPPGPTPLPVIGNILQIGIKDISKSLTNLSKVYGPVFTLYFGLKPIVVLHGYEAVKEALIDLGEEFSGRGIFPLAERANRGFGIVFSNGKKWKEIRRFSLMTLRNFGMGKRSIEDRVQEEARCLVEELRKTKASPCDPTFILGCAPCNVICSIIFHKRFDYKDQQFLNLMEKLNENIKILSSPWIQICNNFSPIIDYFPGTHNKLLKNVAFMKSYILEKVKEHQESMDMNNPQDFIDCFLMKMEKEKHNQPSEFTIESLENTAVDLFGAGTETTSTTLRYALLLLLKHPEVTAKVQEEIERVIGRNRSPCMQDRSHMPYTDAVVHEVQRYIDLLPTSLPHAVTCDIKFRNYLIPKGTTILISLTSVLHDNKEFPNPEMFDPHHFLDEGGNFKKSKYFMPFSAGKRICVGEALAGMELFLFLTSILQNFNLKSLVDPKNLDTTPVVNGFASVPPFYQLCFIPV
A general note: qHTS replaces the single test concentration by a dilution series.

Experiment [2] is described as follows: Primary qHTS for inhibitors of nuclear receptor binding SET domain protein 2 (NSD2) in an isogenic RCH-ACV NSD2 p.E1099K mutant (9B) (AID 1645876). Also: nearly all actives have a fitted effect of over 70% in size. Also: potency is read from the fitted curve at half-maximal effect.
Experiment [3] in a line: Primary qHTS for inhibitors of nuclear receptor binding SET domain protein 2 (NSD2) in an RCH-ACV wild type WT cells (2C) (AID 1645877). Also: nearly all actives have a fitted effect of over 70% in size. Also: potency is read from the fitted curve at half-maximal effect.
Experiment [4] addresses Catechol O-methyltransferase (Homo sapiens) (UniProt P21964). The experiment in a line: Confirmatory Screen for Target Class Profiling of Small Molecule Inhibitors of Methyltransferases (AID 1745852). As to conditions: MTase-Glo luminescence, SAH detection, recombinant enzyme; measured here: COMT max response; stronger effect = lower value.
Experiment [5] concerns the target N-terminal Xaa-Pro-Lys N-methyltransferase 1 (Homo sapiens) (UniProt Q9BV86). The experiment can be described thus: Confirmatory qHTS for Inhibitors of N-terminal methyltransferase 1 (NTMT1): MTaseGlo Assay (AID 1645874). Also: potency is read from the fitted curve at half-maximal effect; nearly all actives have a fitted effect of over 65% in size. In short, it runs like this: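 Enzyme mix (125 nM NTMT1, 100 uM SAM) + compound, 15 min RT; + 1 uM SPKRIA, 30 min RT, dark; MTase-Glo reagent 30 min, detection solution 30 min; luminescence. % inhibition vs no-enzyme/DMSO controls, 4-parameter Hill fit.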

Chain of Catechol O-methyltransferase (Homo sapiens) (P21964 whole entry, looked up): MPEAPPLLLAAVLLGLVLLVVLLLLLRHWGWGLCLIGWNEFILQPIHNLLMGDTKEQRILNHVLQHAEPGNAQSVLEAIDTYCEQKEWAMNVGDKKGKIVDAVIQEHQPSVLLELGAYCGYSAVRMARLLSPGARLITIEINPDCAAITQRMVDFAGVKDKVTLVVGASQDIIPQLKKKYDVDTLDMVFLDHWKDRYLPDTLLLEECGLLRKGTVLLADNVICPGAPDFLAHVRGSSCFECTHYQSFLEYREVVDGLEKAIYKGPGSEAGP
Chain of N-terminal Xaa-Pro-Lys N-methyltransferase 1 (Homo sapiens) (Q9BV86 whole entry, looked up): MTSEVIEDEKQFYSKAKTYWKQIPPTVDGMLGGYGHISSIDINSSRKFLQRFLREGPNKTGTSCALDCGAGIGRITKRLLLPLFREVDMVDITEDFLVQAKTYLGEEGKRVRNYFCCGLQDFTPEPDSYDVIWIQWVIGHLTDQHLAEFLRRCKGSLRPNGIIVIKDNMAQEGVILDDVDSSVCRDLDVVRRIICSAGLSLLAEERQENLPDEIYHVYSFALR

For `c1cn2cc(-c3ccc4cn[nH]c4c3)nc(Nc3ccc(N4CCOCC4)cc3)c2n1`, the Potency in experiment [1] was 601 nM (active); in experiment [2], 325 nM (active); in experiment [3] it was 409 nM (active). Further, the activity in experiment [4] is -53.7%.
For `CC(=O)NCC(=O)N1C2CCC1c1cc(Nc3ncc(C(F)(F)F)c(NC4CCC4)n3)ccc12` (stereo unspecified), the Potency in experiment [1] was 9520 nM (active); in experiment [2], 72.8 nM (active); in experiment [3] it was 20.5 nM (active).
On the same counts, the results for `Cc1cc(NC(=O)Nc2ccc(F)c(F)c2)n(-c2ccccc2)n1` are 12000 nM (active), “inactive” and “inactive”.
With `CCOc1cc(C(=O)N2CCC(N3CCN(C)CC3)CC2)ccc1Nc1ncc2c(n1)N(C1CCCC1)c1ccccc1C(=O)N2C`, in experiment [1], the Potency result was “inactive”. Further, the Potency in experiment [2] is 1.15 µM (active) and 1.86 µM (active); in experiment [3], 1.29 µM (active) and 1.66 µM (active).
For the compound `CNS(=O)(=O)c1ccccc1Nc1nc(Nc2ccc(N3CCN(C)CC3)cc2OC)ncc1Cl`, the Potency was 3380 nM (active) in experiment [1], 578 nM (active) in experiment [2] and 649 nM (active) in experiment [3].
On the same counts, the results for `CC(C)NCC(C(=O)N1CCN(c2ncnc3c2C(C)CC3O)CC1)c1ccc(Cl)cc1` (stereo unspecified) are “inactive”, 1830 nM (active) and 2300 nM (active).
As to `COc1cc(N2CCC(N3CCN(C)CC3)CC2)ccc1Nc1ncc(Cl)c(-c2c[nH]c3ccccc23)n1`, the Potency in experiment [1] is 19000 nM (active); in experiment [5], 55500 nM (active); in experiment [2] it was 1150 nM (active); in experiment [3], 1840 nM (active). In experiment [4], the activity is -23.6%.
As to `CN(C)C/C=C/C(=O)Nc1cccc(C(=O)Nc2ccc(Nc3nccc(-c4cccnc4)n3)cc2)c1`, the Potency result in experiment [1] was “inactive”. Also, the Potency in experiment [2] is 649 nM (active); in experiment [3] it was 578 nM (active). Besides, the activity in experiment [4] was -2.53%.
As for `COc1ccc2cc(C(C)C(=O)Oc3ccc(C(N)=S)cc3)ccc2c1` (stereo unspecified), the Potency in experiment [1] is 21300 nM (active). Moreover, the Potency result in experiment [2] and in experiment [3] was “inactive” throughout.
